Bioassay records (PubChem)
Compounds with a hit are over-represented: about 5.4% of the library has one in this group of screens.
SMARCA2 activ: SMARCA2 (BRM) function activators, primary screen, cell-based, luminescence, high throughput | MG213 cells, MMTV-luciferase reporter, dexamethasone, overnight | activation, % at 9.1 µM | actives 1% (n = 370,000); in the data active = activation above about 7.8%
Granule exo inh: LAMP-1 surface exposure blockers, TALL-104 cells – cell-based, flow cytometry, MLPCN library, primary screen; TALL-104 LAMP-1 surface exposure; cells stimulated with thapsigargin and PMA; inhibition, % at 10 µM; actives 0.66% (n = 360,000);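 active = inhibition above about 55%, limit read from the data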
M18AAP inhibitor: PfM18AAP inhibitors, malaria aminopeptidase, primary screen, biochemical, QFRET, recombinant enzyme; actives 1.2% (n = 290,000); inhibition, % at 7.35 µM; M18 aspartyl aminopeptidase (Plasmodium falciparum 3D7); H-Glu-NHMec fluorogenic cleavage; AID 1822, 2009;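 active = inhibition above the campaign mean inhibition over all tested compounds plus 3 SD, cut at about 28% in these data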
ALR H2O2 inh: inhibitors of human ALR sulfhydryl oxidase, primary screen, biochemical, H2O2 detection, HRP-luminol luminescence, single point; inhibition, % (concentration not given with the values); FAD-linked sulfhydryl oxidase ALR (Homo sapiens), P55789; actives 3.8% (n = 290,000); purified ALR, DTT oxidation; AID 485317, 2010;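 active = mean replicate inhibition above about 79%, with every replicate also reaching it, limit read from the data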
Target sequence (P55789 whole entry, looked up): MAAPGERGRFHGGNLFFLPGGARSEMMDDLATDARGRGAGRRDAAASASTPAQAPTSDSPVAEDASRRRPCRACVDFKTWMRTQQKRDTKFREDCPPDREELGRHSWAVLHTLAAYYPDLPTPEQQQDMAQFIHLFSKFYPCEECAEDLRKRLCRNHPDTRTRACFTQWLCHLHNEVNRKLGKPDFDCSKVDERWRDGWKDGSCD
beta cell repl: inducers of MIN6 beta-cell proliferation, primary screen, ATP luminescence, uHTS; actives 0.29% (n = 330,000); MIN6 cells proliferation, ATPlite luminescence, 48 h; cells starved in 0.2% serum; 100% = growth in 10% serum; proliferation, % at 10 µM;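 active = compounds whose signal lies at least 3.5 SD above the mean of all wells on their plate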
GASC-1 inh: inhibitors of GASC-1 histone demethylase, primary screen, biochemical, fluorescence, DELFIA europium; Lysine-specific demethylase 4C (Homo sapiens), Q9H3R0; GST-JMJD2C(1-420) H3K9me3 demethylation; inhibition, % at 2.35 µM; actives 0.069% (n = 330,000); AID 2099, 2009;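 active = more than half of a compound's replicate wells show inhibition beyond 50%, single wells judged on their own value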;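 note: signal counts dimethyl H3K9 product captured on neutravidin plate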
Target sequence (Q9H3R0 1-420 limits assumed): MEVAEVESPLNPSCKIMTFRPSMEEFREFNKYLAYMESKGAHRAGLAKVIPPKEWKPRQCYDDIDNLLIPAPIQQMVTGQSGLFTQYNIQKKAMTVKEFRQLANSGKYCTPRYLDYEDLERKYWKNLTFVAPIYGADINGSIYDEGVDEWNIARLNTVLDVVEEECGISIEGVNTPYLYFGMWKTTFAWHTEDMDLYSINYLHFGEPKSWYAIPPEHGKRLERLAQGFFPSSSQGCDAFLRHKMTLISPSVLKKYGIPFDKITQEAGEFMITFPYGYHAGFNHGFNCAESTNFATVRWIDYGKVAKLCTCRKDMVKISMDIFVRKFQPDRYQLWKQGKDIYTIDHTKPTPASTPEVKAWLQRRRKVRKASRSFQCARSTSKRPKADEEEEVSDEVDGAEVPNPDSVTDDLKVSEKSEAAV
SMARCA2 act conf: SMARCA2 (BRM) function activators, confirmation, cell-based, luminescence, triplicate; shares compounds with SMARCA2 activ; MG213 cells, MMTV-luciferase with dexamethasone, overnight; MG213 cells expressing E1A, Rb sequestered; DMSO wells 0%, reference activator 100%; activation, % at 9.1 µM; actives 30% (n = 3,500);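 active = activation above its plate's cutoff, the mean activation of tested wells plus 3 SD, cut at about 7.9% in these data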
VP16 Luc act: GAL4-VP16 luciferase reporter activation, counter-screen for SMARCA2 (BRM) activator project, cell-based, pG5luc, luminescence, high throughput; shares compounds with SMARCA2 activ; HEK293 GAL4-VP16 pG5luc reporter; scaled: DMSO wells 0%, SAHA wells 100%; activation, % at 9.1 µM; actives 41% (n = 3,500);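 active = activation above the solvent-only control well mean plus 3 SD, averaged across control plates, cut at about 5.2% in these data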
Numbers stand for hits.

CCOC(=O)c1ccc(-n2c(CN3CCC(O)CC3)nc3ccc([N+](=O)[O-])cc3c2=O)cc1 was read as SMARCA2 activ 19.2, Granule exo inh inactive, M18AAP inhibitor inactive, beta cell repl inactive, GASC-1 inh inactive, SMARCA2 act conf 9.5 and VP16 Luc act inactive.
N#Cc1cc2c(nc1SCc1ccncc1)CCC2 was read as SMARCA2 activ 12, Granule exo inh inactive, M18AAP inhibitor inactive, ALR H2O2 inh inactive, beta cell repl inactive, GASC-1 inh inactive, SMARCA2 act conf inactive and VP16 Luc act inactive.
N#CC1=C(N)C(C#N)(C#N)[C@H](c2c(F)cccc2F)[C@H]2CC3(CC=C12)OCCO3 was read as SMARCA2 activ inactive, Granule exo inh inactive, M18AAP inhibitor inactive, ALR H2O2 inh inactive, beta cell repl inactive and GASC-1 inh inactive.
Screening CSc1ccc(C(=S)N2CCN(C)CC2)cc1 returned SMARCA2 activ inactive, Granule exo inh inactive, M18AAP inhibitor inactive, ALR H2O2 inh inactive, beta cell repl inactive and GASC-1 inh inactive.
Cc1nc2c(OCc3ccc(Cl)cc3)cccn2c1N(C)C(=O)CCC1CCCC1 was read as SMARCA2 activ 8.3, Granule exo inh inactive, SMARCA2 act conf inactive and VP16 Luc act inactive.
CC(COc1ccc(C(C)C)cc1)NC(=O)c1ccc(Br)o1 (stereo unspecified) was read as SMARCA2 activ 10, Granule exo inh inactive, M18AAP inhibitor inactive, ALR H2O2 inh inactive, beta cell repl inactive, GASC-1 inh inactive, SMARCA2 act conf inactive and VP16 Luc act inactive.
Screening CCCCC[C@@H](C)N1C[C@@H](COCc2ccccc2)Oc2cc(N3CCC[C@H]3COC)ccc2S1(=O)=O returned SMARCA2 activ inactive and Granule exo inh inactive.
`COc1cc(C)nc(NC(=O)NC(=O)c2ccc(C(F)(F)F)cc2)n1` gave SMARCA2 activ 8.1, Granule exo inh inactive, M18AAP inhibitor inactive, ALR H2O2 inh inactive, beta cell repl inactive, GASC-1 inh inactive, SMARCA2 act conf inactive and VP16 Luc act inactive.
For COC(=O)[C@]12C[C@H](CC(=O)NCCc3ccccc3OC)C(=O)N(Cc3ccc(Cl)cc3Cl)C1=C[C@H](C(C)(C)C)O[C@@H]2C the results were SMARCA2 activ inactive.
C[C@@H]1ON(C)[C@H]2C[C@H]3c4[nH]c5cccc(-c6ccccc6)c5c4CCN3C[C@@H]12 was read as SMARCA2 activ inactive.
For COC(=O)[C@]12C[C@H](CC(=O)N3CCSCC3)C(=O)N(Cc3ccccc3)C1=C[C@H](C(C)(C)C)O[C@@H]2C the results were SMARCA2 activ inactive.
C/C(=N\Nc1cccc([N+](=O)[O-])c1)c1ccccc1O was read as SMARCA2 activ 12, Granule exo inh inactive, M18AAP inhibitor inactive, ALR H2O2 inh inactive, beta cell repl inactive, GASC-1 inh inactive, SMARCA2 act conf inactive and VP16 Luc act inactive.
Cc1cc(NC(=O)c2ccco2)sc1C was read as SMARCA2 activ 9.1, Granule exo inh inactive, ALR H2O2 inh 98.3, beta cell repl inactive, GASC-1 inh inactive, SMARCA2 act conf 12.1 and VP16 Luc act 11.3.
For CC1(c2nnnn2-c2ccc3c(c2)OCCO3)CSCC(=O)N1CCc1c[nH]c2ccccc12 (stereo unspecified) the results were SMARCA2 activ inactive.
Screening Cc1ccc(-c2nc(N/N=C/c3ccccc3[N+](=O)[O-])c3ccccc3n2)cc1 returned SMARCA2 activ 8.2, Granule exo inh inactive, M18AAP inhibitor inactive, beta cell repl inactive, GASC-1 inh inactive, SMARCA2 act conf inactive and VP16 Luc act 8.2.
COc1ccc(C(=O)Nc2cccc(-c3cnc4ccccc4n3)c2)cc1 was read as SMARCA2 activ 8.4, Granule exo inh inactive, M18AAP inhibitor inactive, ALR H2O2 inh inactive, beta cell repl inactive, GASC-1 inh inactive, SMARCA2 act conf inactive and VP16 Luc act inactive.
CCOC(=O)C(=NC(C)C)NNc1cc(Cl)ccc1Cl was read as SMARCA2 activ inactive, Granule exo inh inactive, M18AAP inhibitor inactive, beta cell repl inactive and GASC-1 inh inactive.
For O=C(O)c1cccc(N/N=C/c2cccs2)c1 the results were SMARCA2 activ 12, Granule exo inh inactive, M18AAP inhibitor inactive, beta cell repl inactive, GASC-1 inh inactive, SMARCA2 act conf inactive and VP16 Luc act 14.
For Cc1cccc(-c2cccc3c4c([nH]c23)[C@@H]2C[C@H]3[C@@H](C(=O)N2CC4)[C@H](C)ON3C)c1 the results were SMARCA2 activ inactive.
`Cc1ccc(C2=CCN(C)C(=O)N2c2ccc(Br)cc2)cc1` gave SMARCA2 activ inactive.
Screening COc1ccc(C(=O)Nc2ccccc2C(=O)NCc2cccnc2)cc1OC returned SMARCA2 activ inactive, Granule exo inh inactive, M18AAP inhibitor inactive, ALR H2O2 inh inactive, beta cell repl inactive and GASC-1 inh inactive.
`CCOC(=O)CSc1nc(C)c(C(C)=O)cc1C#N` gave SMARCA2 activ 8.2, Granule exo inh inactive, M18AAP inhibitor inactive, ALR H2O2 inh inactive, beta cell repl inactive, GASC-1 inh inactive, SMARCA2 act conf inactive and VP16 Luc act inactive.
Cc1ccc(S(=O)(=O)N2CCN(C(=O)c3cc(S(=O)(=O)N4CCOCC4)c(Cl)cc3Cl)CC2)cc1 was read as SMARCA2 activ inactive and Granule exo inh inactive.
For Cc1cc(O)cc(C)c1Cl the results were SMARCA2 activ inactive, Granule exo inh inactive, ALR H2O2 inh inactive, beta cell repl inactive and GASC-1 inh inactive.
Screening COC(=O)N(C)C[C@H]1OCc2cnnn2CCCC(=O)N([C@@H](C)CO)C[C@@H]1C returned SMARCA2 activ 8.6, Granule exo inh inactive, SMARCA2 act conf inactive and VP16 Luc act inactive.
For O=C(OCc1cc(=O)oc2cc(O)ccc12)c1cc(S(=O)(=O)N2CCOCC2)ccc1F the results were SMARCA2 activ 8.4, Granule exo inh inactive, ALR H2O2 inh inactive, beta cell repl inactive, GASC-1 inh inactive, SMARCA2 act conf 12 and VP16 Luc act inactive.
For COCCNc1nc(Oc2cncc(Cl)c2)c2sccc2n1 the results were SMARCA2 activ inactive and Granule exo inh inactive.
CCC(C(=O)OCC(=O)Nc1ccc(F)cc1)c1ccccc1 (stereo unspecified) was read as SMARCA2 activ inactive, Granule exo inh inactive, ALR H2O2 inh inactive, beta cell repl inactive and GASC-1 inh inactive.
